# Hits are enriched below; roughly 2.8% of the tested compounds scored in any of these assays.
# ATXN2 expr inh – ATXN2 expression inhibition. hit rate 0.72% among 360,000. HEK-293 ATXN2-luciferase reporter, luminescence, 24 h. Potency, µM (titrated, usually from 57 µM), without a hit: top-dose activity change, negative = inhibition, usual class: inhibitors; further: on the % scale 0 is the no-effect control and ±100 the full control effect; nearly all actives have a fitted effect of over 55% in size
#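 ATXN2-luciferase reporter cells (luciferase flanked by upstream and downstream ATXN2 gene portions) were treated 24 h at 37 °C with compounds at up to 57 uM. SteadyGlo luminescence gave expression; GF-AFC fluorescence gave viability.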
# ATXN viability – cell viability loss in ATXN counter-screen; S2 cells (HEK-293 line with an ATXN2-luciferase reporter) viability, CellTiter-Fluor protease fluorescence, 24 h; Potency, µM (doses to about 56.7 µM), most hits filed as cytotoxic; hit rate 0.49% among 400,000; further: nearly all actives have a fitted effect of over 40% in size
# TGFb inhibitor – TGF-b pathway inhibition; HepG2 CAGA-GFP TGF-b/SMAD3 reporter, GFP fluorescence, 18 h; TGF-beta stimulated, 500 pg/mL final; Potency, µM (titrated, usually from 46.1 µM), without a hit: at the highest dose activity, negative = inhibition, most hits filed as inhibitors; hit rate 1.2% among 410,000; AID 588855; further: on the % scale 0 is the no-effect control and ±100 the full control effect; nearly all actives have a fitted effect of over 65% in size
#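 HEPG2 CAGA-GFP cells (1000/well, DMEM with 1% FBS) were pre-incubated 2 h at 37 degrees C, given compound by pin tool, then stimulated with TGF-beta at 500 pg/mL final for 18 h before per-cell GFP fluorescence imaging.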
# HttQ103 aggreg – reduces HttQ103-GFP aggregates in PC12 cells; Potency, µM (top dose mostly 46.1 µM), for inactives: at the top dose activity change, negative = inhibition, hits mostly inhibitors; PC12 HttQ103-GFP aggregates, Acumen cytometry, 40 h; hit rate 1.1% among 220,000; further: on the % scale 0 is the no-effect control and ±100 the full control effect; nearly all actives have a fitted effect of over 60% in size
#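 Ecdysone-promoter PC12 model expressing HTT exon 1 Q103 fused to GFP, induced by tebufenozide at 100 nM final. Compounds titrated; aggregates sized 1–25 µm scored on a 488 nm laser cytometer.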
# HepG2 viability – HepG2 cytotoxicity, counter-screen for TGF-b inhibitors | hit rate 0.76% among 410,000 | Potency, µM (top dose mostly 46.1 µM), for inactives: at the highest dose activity change, negative = cytotoxicity, hits mostly cytotoxic | HepG2 CAGA-GFP viability, ATP luminescence, 18 h | AID 588856
#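 CellTiter-Glo luminescence gave cytotoxicity after 18 hours at 37 degrees C. The cells were HepG2 CAGA-GFP in 1% FBS DMEM, stimulated with 500 pg/mL TGF-beta after compound addition. %Activity was normalised to no-cell wells (complete cell-killing) and DMSO (no toxicity), and curves were fitted and classified.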
# HTT ATP protect – cytoprotection in Huntington HTT-Q103 PC12 cell model | PC12 HTT-Q103 induced, cytoprotection, ATP luminescence, 40 h | hit rate 0.14% among 230,000 | Potency, µM (series often up to 56.4 µM), for inactives: cytoprotection (ATP increase), hits mostly activators; further: % of control where 0% means no effect; nearly all actives have a fitted effect of over 45% in size
#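 Compounds were screened for protection of PC12 cells against cell death after tebufenozide induction (100 nM final) of mutant Huntingtin exon 1 (Q103) fused to GFP.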
# The depositor's hits bear a star; i = inactive; u = inconclusive; x = not tested or not shown; ! = repeats disagree; [ ] = remark or other dose. The call rests on the fitted dose curve; in most records, active means well fitted curve in the direction sought with a large enough effect; inconclusive means small, poorly fitted or top-dose-only effect, or another doubt; inactive means no such curve, though single readings can be large; an effect the other way counts as inactive or inconclusive. Potency means the concentration at half of the fitted maximal effect.
SMILES,ATXN2 expr inh,ATXN viability,TGFb inhibitor,HttQ103 aggreg,HepG2 viability,HTT ATP protect
CCCCCn1c(=O)c(C(=O)NCc2ccncc2)c(O)c2ccccc21,u,i,u,22µM*,-2%,3%[10 µM]
COc1cc2c(cc1OC)-c1c(OC)c(OC)c(OC)c3ccnc(c13)C2=O,u,u,-17%,11µM*,-32%,x
O=C1/C(=C/c2ccccc2)C[C@@]2(O)[C@H]3Cc4ccc(O)c5c4[C@@]2(CCN3CC2CC2)C1O5 (stereo partly specified),3.5µM*,7.1µM*,5.6µM*,x,10µM*,x
O=C1NC2C(=CC(O)C(O)C2O)c2cc3c(cc21)OCO3 (stereo unspecified),0.95µM*,u,u,x,-4%,x
CCOC(=O)[C@]12Cc3cc4ccccc4cc3[C@H]1N(Cc1ccccc1)C(=O)c1cc(OC)ccc12,20µM*,32µM*,x,x,x,x
CC(=O)[C@@H]1CC[C@H]2[C@@H]3CC[C@@H]4CC(=O)CC[C@]4(C)[C@H]3CC[C@]12C,x,x,x,x,x,-25%
CCC12CN3CC(CC)(CN(C1)C3c1ccccn1)C2=O (stereo unspecified),-4%,i,-1%,x,5%,x
COC(=O)C1=C(c2ccc(Cl)c(C(F)(F)F)c2)C[C@@H]2CC[C@H]1N2C(=O)N1CCC(O)(c2ccc(Cl)cc2)CC1,u,u,14µM*,x,-46%,x
C[C@]12Cc3cn4c(nc3C=C1CC[C@H]1[C@@H]2CC[C@@]2(C)[C@H]1CC[C@@]2(O)C#N)nc1ccccc14,x,x,x,x,x,-1%[1.9 µM]
NS(=O)(=O)c1ccc(-c2ccc([As](=O)(O)O)cc2)cc1,x,x,x,x,x,3%[10 µM]
Oc1c(Cl)c(Cl)c(Cl)c(Cl)c1Cl (tested in a mixture with another compound),x,x,x,x,x,2%[10 µM]
Cc1ccc(-c2nn(Cc3ccccc3)cc2C=O)cc1,22%,i,-19%,-9%,-8%,3%[10 µM]
COc1ccc(C[C@@H]2NC[C@H](O)[C@H]2OC(C)=O)cc1,x,x,x,x,x,-75%
CCCCOC(C)=O,x,x,x,x,x,-18%
Cc1ccccc1C(O)(Cc1ccccc1)C1CN2CCC1CC2 (stereo unspecified),-20%,i,-16%,-2%[9.22 µM],-89%,3.2µM*
Ic1ccccc1CN[C@@H]1C2CCN(CC2)[C@@H]1C(c1ccccc1)c1ccccc1,u,22µM*,u,x,11µM*,x
COc1ccc(N2CCN(CCc3ccncc3)CC2)cc1,-10%,u,29%,x,7%,x
CC(Cc1ccccc1)NCCC(=O)NC(C)Cc1ccccc1 (stereo unspecified),x,i,-25%,x,-38%,x
O=C1C=C(N2CC2)c2ccccc2C1=O,x,u,16µM*,x,-110%,x
c1ccc2c(CNC3CCCCCC3)c[nH]c2c1,20µM*,28µM*,u,u,-113%,-10%[10 µM]
CCC(=O)[C@@H](C)[C@@H](O)[C@H](C)C[C@@H](C)C1OC(=O)C[C@@]2(O)CC=C(C)C(O2)C(C)=CCCC[C@H](O[C@H]2C[C@@H](OC(N)=O)[C@H](O)[C@@H](C)O2)C=C[C@H](C)C[C@H]1C (stereo partly specified),-54%,14µM*,x,x,x,x
CCCCCN1C(=O)c2cc(OC)ccc2[C@@]2(C(=O)OCC)Cc3cc(Cl)ccc3[C@@H]12,7.1µM*,8.9µM*,x,x,x,x
N[C@@H](Cc1ccc(N(CCCl)CCCl)cc1)C(=O)O,5.4µM*!,u,33%,-45%,-1%,-199%
CN1C2CCC1/C(=C/c1ccccn1)C(=O)/C2=C\c1ccccn1,u,u,2.8µM*,u,10µM*,x
COc1ccc(C(c2nnnn2-c2c(C)cccc2C)N2CCC(n3c(=O)[nH]c4ccccc43)CC2)cc1 (stereo unspecified),u,u,u,x,-46%,x
SMILES,ATXN2 expr inh,ATXN viability,TGFb inhibitor,HttQ103 aggreg,HepG2 viability,HTT ATP protect
CC[C@@H]1[C@@H]2Cc3ccc(O)cc3[C@@]1(CC)CCN2C,x,x,x,x,x,20%[10 µM]
CC(C)(C)C(=O)CP(=O)(O)O,x,x,x,x,x,4%[10 µM]
CCOC(=O)[C@]12Cc3cc(OC)ccc3[C@H]1N(C(C)C)C(=O)c1cc(OC)ccc12,u,14µM*,x,x,x,x
O=C(O)C(O)(c1ccc(-c2ccccc2)cc1)c1ccc(-c2ccccc2)cc1,x,x,x,x,x,8%[10 µM]
CCSC(=O)Cl,x,x,x,x,x,-10%
CCc1ccc(C2CCNCC2)cc1,-16%,i,x,x,x,x
CCCN(CCC)c1c([N+](=O)[O-])cc(S(N)(=O)=O)cc1[N+](=O)[O-],50µM*,50µM*,x,x,x,x
Oc1cccc[c]1[Hg][Cl],x,x,x,8.9µM*,x,-99%
C[C@@H]1O[C@@H](O[C@H]2C[C@@H](O)[C@]3(CO)[C@@H]4C(CC[C@]3(O)C2)[C@@]2(O)CC[C@H](C3=CC(=O)OC3)[C@@]2(C)C[C@H]4O)[C@H](O)[C@H](O)[C@H]1O (stereo partly specified),x,x,x,x,x,27%
O=Cc1cn(Cc2ccc(F)cc2)c2ccccc12,14µM*,i,0.71µM*,u,-43%,-30%
O=Cc1cn(Cc2ccc([N+](=O)[O-])cc2)c2ccccc12,u,i,2.2µM*,3%,-3%,-7%[10 µM]
CCOC(=O)[C@]12Cc3cc(Cl)ccc3[C@H]1N(Cc1ccccc1)C(=O)c1cc(OC)ccc12,18µM*,13µM*,x,x,x,x
CCOC(=O)[C@]12Cc3cc4ccccc4cc3[C@H]1N(Cc1ccccc1)C(=O)c1ccccc12,u,20µM*,x,x,x,x
NC1(P(=O)(O)O)CCCCC1,x,x,x,x,x,-13%[10 µM]
Cc1ccc(Cn2cc(C=O)c3ccccc32)cc1,u,u,0.35µM*,x,-38%,x
CC(=O)c1cn(Cc2ccc(C#N)cc2)c2ccccc12,x,i,-26%,2%[9.22 µM],-23%,30%[10 µM]
CCCCNC(=O)n1c(NC(=O)OC)nc2ccccc21,x,x,x,x,x,-100%
CN(C)C(=S)SC(=S)N(C)C,2.5µM*,2.5µM*,x,3.2µM*,x,-97%
c1ccc(C[N+]23CN4CN(CN(C4)C2)C3)cc1,x,x,x,x,x,-6%[10 µM]
CN(C)C(=S)SSC(=S)N(C)C,u,22µM*,-92%,1µM*!,0.1µM*,-309%
O=Cc1cn(Cc2ccccc2[N+](=O)[O-])c2ccccc12,-29%[11.3 µM],i,u,14µM*,10%,x
CCN(CCNc1ccc([N+](=O)[O-])c2cccnc12)S(=O)(=O)c1ccccc1,4%,i,-18%,4%,-6%,u
CCOC(=O)[C@]12Cc3c(cc(OC)c(OC)c3OC)[C@H]1N(C(C)C)C(=O)c1cc(OC)ccc12,18µM*,14µM*,x,x,x,x
